Records with an inconclusive call do not appear. Where a call stands in place of a potency, no number is given. Activity calls are given as the source filed them. Calls follow the shape of the dose curve; as a rule, active = well fitted curve in the direction sought with a large enough effect; inconclusive = small, poorly fitted or top-dose-only effect, or another doubt; inactive = no such curve, though single readings can be large; an effect the other way counts as inactive or inconclusive.
Biological target: Cytochrome P450 3A4 (Homo sapiens) (UniProt P08684)
Test: qHTS Assay for Activators of Cytochrome P450 3A4 (AID 885); also: nearly all actives have a fitted effect of over 65% in size
Conditions: recombinant CYP3A4, Luciferin-PPXE luminescence, 60 min; series mostly up to 57.1 µM
Outline: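 Luminescent readout of luciferin formed from 25 uM Luciferin-PPXE (KM level) by 20 nM CYP3A4 in 200 mM KPO4, with 60 min NADPH-driven reaction at room temperature after 10 min compound exposure. Ketoconazole (57 uM) defined 100% inhibition.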

Sequence of Cytochrome P450 3A4 (Homo sapiens) (P08684 whole entry, looked up): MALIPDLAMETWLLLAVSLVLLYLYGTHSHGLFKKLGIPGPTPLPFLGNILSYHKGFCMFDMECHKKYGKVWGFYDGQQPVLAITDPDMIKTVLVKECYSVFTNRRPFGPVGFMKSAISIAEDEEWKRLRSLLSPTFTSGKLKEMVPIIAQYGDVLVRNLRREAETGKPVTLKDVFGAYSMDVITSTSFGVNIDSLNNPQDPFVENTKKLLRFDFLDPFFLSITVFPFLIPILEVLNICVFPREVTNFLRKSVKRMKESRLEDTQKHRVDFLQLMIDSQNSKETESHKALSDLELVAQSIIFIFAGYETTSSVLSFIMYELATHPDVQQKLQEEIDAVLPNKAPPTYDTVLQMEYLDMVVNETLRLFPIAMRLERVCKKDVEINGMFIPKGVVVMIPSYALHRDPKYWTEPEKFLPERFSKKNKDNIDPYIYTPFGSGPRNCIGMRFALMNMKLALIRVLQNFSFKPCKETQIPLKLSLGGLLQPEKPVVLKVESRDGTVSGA

| SMILES | outcome |
| --- | --- |
| COc1ccc(C2OCC3(COC(C)=O)C(C)C=C(C)C2C3C)cc1 (configuration not stated) | inactive |
| COc1cc(C)c2c(=O)cc(-c3ccccc3)oc2c1 | inactive |
| CC(=O)Oc1c2c(c3c(c1CC=C(C)C)O[C@@]14C(=CC5CC1C(C)(C)OC4(C/C=C(\C)C(=O)O)C5=O)C3=O)OC(C)(CCC=C(C)C)C=C2 (some centres not stated) | inactive |

Biological target: Rap guanine nucleotide exchange factor 3 (Homo sapiens) (UniProt O95398)
Test: Confirmatory qHTS for antagonist of cAMP-regulated guanine nucleotide exchange factor 3 (EPAC1) (AID 1645880); also: nearly all actives have a fitted effect of over 55% in size; also: potency is read from the fitted curve at half-maximal effect
Conditions: EPAC1 Rap1B-BODIPY-GDP exchange, fluorescence; activity, negative = inhibition: at 115 µM (top of the series)
Outline: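 Released BODIPY-GDP fluoresces less than Rap1-bound BODIPY-GDP; the signal is followed at 480/540 nm at 5-min intervals over 30 min, after 5 min at room temperature. Reactions contain 100 nM EPAC1, 250 nM RAP1B-BODIPY-GDP and 50 uM GDP; results are normalized to ATA and DMSO.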

Sequence of Rap guanine nucleotide exchange factor 3 (Homo sapiens) (O95398 whole entry, looked up): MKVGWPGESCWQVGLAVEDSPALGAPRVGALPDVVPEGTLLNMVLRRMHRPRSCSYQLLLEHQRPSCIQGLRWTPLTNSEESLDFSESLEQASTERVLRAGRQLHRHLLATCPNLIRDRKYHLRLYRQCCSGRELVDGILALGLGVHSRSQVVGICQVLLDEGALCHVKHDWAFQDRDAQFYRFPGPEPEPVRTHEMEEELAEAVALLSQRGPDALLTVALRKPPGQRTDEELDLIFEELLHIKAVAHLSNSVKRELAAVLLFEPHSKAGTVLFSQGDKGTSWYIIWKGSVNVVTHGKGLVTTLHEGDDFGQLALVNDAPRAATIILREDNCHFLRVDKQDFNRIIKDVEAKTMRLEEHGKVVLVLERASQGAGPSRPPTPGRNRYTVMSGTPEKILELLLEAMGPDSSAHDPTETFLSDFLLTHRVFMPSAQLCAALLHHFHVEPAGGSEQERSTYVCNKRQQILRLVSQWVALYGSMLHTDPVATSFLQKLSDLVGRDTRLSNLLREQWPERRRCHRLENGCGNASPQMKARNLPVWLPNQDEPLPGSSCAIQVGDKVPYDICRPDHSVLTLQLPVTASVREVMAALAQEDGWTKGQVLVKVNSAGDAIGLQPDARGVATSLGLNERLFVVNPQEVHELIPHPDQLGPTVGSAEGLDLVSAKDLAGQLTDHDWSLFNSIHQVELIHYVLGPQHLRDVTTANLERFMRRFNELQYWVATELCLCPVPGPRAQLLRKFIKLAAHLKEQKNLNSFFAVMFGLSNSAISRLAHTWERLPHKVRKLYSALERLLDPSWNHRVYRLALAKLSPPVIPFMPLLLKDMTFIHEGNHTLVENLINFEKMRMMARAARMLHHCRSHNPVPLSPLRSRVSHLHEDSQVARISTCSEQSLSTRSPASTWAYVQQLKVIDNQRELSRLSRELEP

| SMILES | Potency |
| --- | --- |
| Cc1ccccc1-c1ccc2ncnc(N3CCOCC3)c2c1 | inactive |
| CCN(C(=O)c1sc2cc(OC)ccc2c1Cl)c1ccccc1 | inactive |
| Cc1nc2c(C(=O)NCCc3ccccc3)c[nH]n2c(=O)c1Cc1ccc(F)cc1Cl | 84.9 µM (active) |
| Cc1cc2ccccn2c1C(=O)c1ccc(Cl)c([N+](=O)[O-])c1 | inactive |
| O=C(NCc1ccccc1F)c1ccc(CN2CC(=O)N3CCCCC3C2=O)cc1 (configuration not stated) | inactive |
| OCCCCC#Cc1c(-c2ccsc2)sc2ccccc12 | inactive |
| Cc1cccc(CNC(=O)c2ccc(-c3nc(CS(=O)(=O)c4ccccc4)c(C)o3)cc2)c1 | inactive |
| COc1ccc(C2OCC3(COC(C)=O)C(C)C=C(C)C2C3C)cc1 (configuration not stated) | inactive |
| CCCCCCOC(=O)C(C#N)c1nc2ccccc2nc1N1CCCCC1 (configuration not stated) | inactive |
| CCOc1cc(CNc2ccc(O)cc2)ccc1OCc1ccc(Cl)cc1 | 84.9 µM (active) |
| Cc1onc(-c2ccc3c(c2)OCO3)c1-c1ccc2[nH]ccc2c1 | inactive |
| COc1ccc(C(=S)N2CCOCC2)cc1OC(=O)c1ccccc1Cl | inactive |
| CCCCN(CCCC)c1ccc(/C=C/c2ccnc3ccccc23)cc1 | inactive |
| CSc1ccc(S(=O)(=O)NCC(=O)OCC(=O)N(C)Cc2ccccc2)cc1[N+](=O)[O-] | inactive |
